RecA splice inh: Mtb RecA intein splicing inhibitors, primary screen, biochemical, fluorescence, HTS | Protein RecA (Mycobacterium tuberculosis (strain ATCC 25618 / H37Rv)), P9WHJ3 | cell-free RecA intein splicing | inhibition, % (concentration not given with the values) | 290,000 tested, 0.75% active; in the data active means inhibition above about 30%
Target sequence (P9WHJ3 whole entry, looked up, canonical isoform): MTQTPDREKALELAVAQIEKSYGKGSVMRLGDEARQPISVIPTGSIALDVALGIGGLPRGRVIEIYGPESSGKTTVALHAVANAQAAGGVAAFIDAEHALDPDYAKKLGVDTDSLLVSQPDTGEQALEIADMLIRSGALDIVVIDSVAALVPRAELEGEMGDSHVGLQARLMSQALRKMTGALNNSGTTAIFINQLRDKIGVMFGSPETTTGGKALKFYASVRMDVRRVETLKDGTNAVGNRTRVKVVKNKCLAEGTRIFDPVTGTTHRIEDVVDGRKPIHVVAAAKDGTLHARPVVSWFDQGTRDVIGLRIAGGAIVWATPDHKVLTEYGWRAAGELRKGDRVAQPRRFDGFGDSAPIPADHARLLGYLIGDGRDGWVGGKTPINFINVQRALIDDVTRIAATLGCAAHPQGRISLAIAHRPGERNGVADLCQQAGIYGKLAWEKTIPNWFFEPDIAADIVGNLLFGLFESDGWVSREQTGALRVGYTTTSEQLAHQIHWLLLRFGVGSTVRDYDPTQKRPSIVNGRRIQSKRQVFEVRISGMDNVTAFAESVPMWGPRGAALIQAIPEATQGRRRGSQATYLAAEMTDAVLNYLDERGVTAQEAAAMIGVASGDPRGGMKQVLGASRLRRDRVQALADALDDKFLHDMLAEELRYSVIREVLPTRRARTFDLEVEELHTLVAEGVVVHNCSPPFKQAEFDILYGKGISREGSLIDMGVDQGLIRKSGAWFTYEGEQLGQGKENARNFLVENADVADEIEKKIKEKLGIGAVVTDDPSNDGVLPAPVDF
SSB-PriA inh: inhibitors of Klebsiella pneumoniae PriA binding to SSB C-terminal tail, primary screen, biochemical, AlphaScreen; PriA–SSB C-terminal tail interaction (Klebsiella pneumoniae); AlphaScreen SSBct-PriA binding, biotinylated peptide; inhibition, % at 33 µM; 430,000 tested, 0.6% active; AID 1272365, 2023; in the data active means inhibition mostly above about 37%, no sharp cut-off; inactive means mostly below about 20%
BJeLR viability: MLPCN primary cell-based screen for lethality selective to Ras in HRASV12 cells | BJeLR (HRASV12) viability, CellTiter-Glo ATP luminescence, 48 h | inhibition, % (test concentration not listed) | 300,000 tested, 0.17% active; in the data active means inhibition above about 50%
PrPC TRFRET: inhibitors of human cell surface prion protein PrPC, primary screen, cell-based, TR-FRET. Major prion protein (Homo sapiens), P04156. TR-FRET read-out. inhibition, % at 13.8 µM. 370,000 tested, 0.43% active; in the data active means inhibition above about 24%
PrP UTR inh: inhibition of PrP 5' UTR reporter expression; cell-based PrP 5' UTR mRNA reporter, plate reader; inhibition, % (no concentration beside the values); 340,000 tested, 0.35% active; AID 488862, 2010; in the data active means inhibition above about 52%
PfHsp40 yeast: rescue of yeast from PfHsp40 toxicity, primary screen, S. cerevisiae, ATP luminescence; S. cerevisiae expressing PfHsp40, growth rescue; growth rescue, % at 12.5 µM; 340,000 tested, 0.68% active; in the data active means growth rescue above about 28%, passing the limit was not always enough;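 further: yeast W303a lacking pdr1 and pdr3 grown in galactose medium; growth measured after three days at 30 °C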
GFP chromo cs: counter-screen: blocks GFP chromophore formation, dose response, counter-screen, biochemical, fluorescence, homogeneous; cell-free GFP chromophore formation; shares compounds with RecA splice inh; AID 434968, 2010; EC50, µM; 2,100 tested, 83% active; call rule not given here
PrPC confirm: confirmation of inhibitors of cell surface human prion protein, confirmation, cell-based, TR-FRET; shares compounds with PrPC TRFRET; cell surface PrPC level; inhibition, % at 13.8 µM; 1,500 tested, 65% active; AID 743200, 2013; in the data active means inhibition above about 25%
LD9 cytotox: cytotoxicity in LD9 cells, cytotoxicity control for cell surface PrPc inhibitor project, cell-based, luminescence, high throughput; inhibition, % at 13.8 µM; shares compounds with PrPC TRFRET; AID 743201, 2013; luminescence viability; 1,500 tested, 29% active; in the data active means inhibition above about 9.5%
Each line names hits and unclear results; the compound was inactive in the other large screens (follow-up assays come after a bar, where shown). Only some compounds are listed: those with a hit (about 1.9% of all), similar ones and a draw of the others.

O=C(NCCc1ccccc1)C(c1cccs1)N(C(=O)CCl)c1ccc(Cl)cc1 (stereo unspecified)	RecA splice inh 73.6, BJeLR viability 117.2 | GFP chromo cs 0.51
O=[N+]([O-])c1ccc(Nc2ccccc2)c2nonc12	none
COc1ccccc1-c1ccc2nnc(SCc3ccc([N+](=O)[O-])cc3)n2n1	none (no result: RecA splice inh, BJeLR viability, PrPC TRFRET, PrP UTR inh, PfHsp40 yeast)
CCCNC(=O)c1nnsc1S(=O)c1ccc(Cl)cc1 (stereo unspecified)	RecA splice inh 55, PrPC TRFRET 91 | GFP chromo cs 39 | PrPC confirm inactive | LD9 cytotox 95
CCS(=O)(=O)c1ncc(Cl)c(C(=O)Nc2ccc(S(=O)(=O)N3CCC(C)CC3)cc2)n1	RecA splice inh 96.1, PrPC TRFRET 79.0 | GFP chromo cs 1.43 | PrPC confirm 38.1 | LD9 cytotox 99.6
O=C1C(Nc2ccc(O)cc2)=C/C(=N/S(=O)(=O)c2cccs2)c2ccccc21	RecA splice inh 96.5, PrPC TRFRET 46.1 (no result: SSB-PriA inh) | GFP chromo cs 0.192 | PrPC confirm 58.9 | LD9 cytotox 99.2
CC(C)CCNC(=O)NC(=O)CSc1ccc(S(=O)(=O)N2CCOCC2)cn1	none (no result: RecA splice inh, BJeLR viability)
CC(C)NC(=O)C(=O)NC(C)C	none (no result: RecA splice inh, BJeLR viability, PrPC TRFRET, PrP UTR inh, PfHsp40 yeast)
CCn1c(Cl)c(C=O)s/c1=N\S(=O)(=O)c1ccccc1	RecA splice inh 88.9, PrPC TRFRET 53.1 (no result: SSB-PriA inh) | GFP chromo cs 14.7 | PrPC confirm 102.0 | LD9 cytotox 94.4
CC(C)c1nsc(=NC(=Nc2ccccc2)c2ccccc2)n1Cc1ccccc1	none (no result: RecA splice inh, BJeLR viability, PrPC TRFRET, PrP UTR inh, PfHsp40 yeast)
Cn1nc(C(=O)Nc2nc(-c3ccccn3)cs2)ccc1=O	none (no result: RecA splice inh, BJeLR viability, PrPC TRFRET, PrP UTR inh, PfHsp40 yeast)
COc1cccc(NC(=O)c2nc(S(C)(=O)=O)ncc2Cl)c1	RecA splice inh 63.3, PrPC TRFRET 82.6 | GFP chromo cs 24.7 | PrPC confirm inactive | LD9 cytotox 93.6
O=S(=O)(/C(=C/c1ccc(C(F)(F)F)cc1)c1nc2ccccc2[nH]1)c1ccccc1	RecA splice inh 63.8, BJeLR viability 67.9, PrPC TRFRET 37.7 | GFP chromo cs 9.95 | PrPC confirm 78.5 | LD9 cytotox 97.1
CCc1ccc(NC(=O)c2nc(S(=O)(=O)Cc3ccccc3)ncc2Cl)cc1	RecA splice inh 38.6, PrPC TRFRET 64.3 (no result: SSB-PriA inh) | GFP chromo cs 2.16 | PrPC confirm inactive | LD9 cytotox 95.9
Oc1ccc2nc(N3CCCCC3)sc2c1	none (no result: RecA splice inh, BJeLR viability, PrPC TRFRET, PrP UTR inh, PfHsp40 yeast)
CCOC(=O)N1CC=C2C(C#N)=C(N)C(C#N)(C#N)[C@H](c3ccc(OCC)c(OCC)c3)[C@H]2C1	none
CC(=NNc1ccc2ccccc2n1)c1ccccn1	none (no result: RecA splice inh, SSB-PriA inh, BJeLR viability, PrP UTR inh, PfHsp40 yeast)
Cn1cnc([N+](=O)[O-])c1S(=O)(=O)c1ccc(Cl)cc1	RecA splice inh 61.2, PrPC TRFRET 36.6 | GFP chromo cs 38.8 | PrPC confirm inactive | LD9 cytotox 91.3
COc1cc(NC(=O)CSc2ncc(S(=O)(=O)c3ccc(C)cc3C)c(=O)[nH]2)cc(OC)c1	none (no result: RecA splice inh, BJeLR viability, PrPC TRFRET, PrP UTR inh, PfHsp40 yeast)
N#CC(C#N)=NNc1ccc(-n2ccc(C(F)(F)F)n2)cc1	RecA splice inh 79, BJeLR viability 59, PrPC TRFRET 32, PfHsp40 yeast 186 | GFP chromo cs 6.4 | PrPC confirm 43 | LD9 cytotox 39
CCOC(=O)c1cnc(N)nc1C(F)(F)F	RecA splice inh 60.8 | GFP chromo cs inactive
O=C(Nc1ccccc1)C1=C(c2ccccc2)S(=O)(=O)CCS1(=O)=O	RecA splice inh 94, PrPC TRFRET 33 | GFP chromo cs 1.5 | PrPC confirm inactive | LD9 cytotox 70
COC(=O)c1ccc(NC(=O)c2nc(S(=O)(=O)Cc3cccc(C)c3)ncc2Cl)cc1	RecA splice inh 73.2, PrPC TRFRET 84.1 | GFP chromo cs 0.571 | PrPC confirm 46.1 | LD9 cytotox 95.8
COc1cccc(NC(=O)c2nc(SC)ncc2Cl)c1	none
